# From PubChem
# ADAM17 inh: inhibits human ADAM17. recombinant ADAM17, EDANS/DABCYL FRET peptide cleavage. inhibition, % at 6.95 µM. 370,000 compounds, 0.83% hits. AID 720648;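 active = inhibition above the mean of compounds lying between control limits plus 3 SD, set per campaign, cut at about 8.5% in these data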;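 note: 0% = DMSO-only wells as the low control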
# PLC-gamma1 inh: inhibitors of human phospholipase C gamma1 | 370,000 compounds, 0.84% hits | purified PLC-gamma1, fluorogenic substrate, fluorescence | AID 720700 | inhibition, % at 12.2 µM | P19174; in the data active = inhibition above about 9.5%
# Target sequence (P19174 whole entry, looked up): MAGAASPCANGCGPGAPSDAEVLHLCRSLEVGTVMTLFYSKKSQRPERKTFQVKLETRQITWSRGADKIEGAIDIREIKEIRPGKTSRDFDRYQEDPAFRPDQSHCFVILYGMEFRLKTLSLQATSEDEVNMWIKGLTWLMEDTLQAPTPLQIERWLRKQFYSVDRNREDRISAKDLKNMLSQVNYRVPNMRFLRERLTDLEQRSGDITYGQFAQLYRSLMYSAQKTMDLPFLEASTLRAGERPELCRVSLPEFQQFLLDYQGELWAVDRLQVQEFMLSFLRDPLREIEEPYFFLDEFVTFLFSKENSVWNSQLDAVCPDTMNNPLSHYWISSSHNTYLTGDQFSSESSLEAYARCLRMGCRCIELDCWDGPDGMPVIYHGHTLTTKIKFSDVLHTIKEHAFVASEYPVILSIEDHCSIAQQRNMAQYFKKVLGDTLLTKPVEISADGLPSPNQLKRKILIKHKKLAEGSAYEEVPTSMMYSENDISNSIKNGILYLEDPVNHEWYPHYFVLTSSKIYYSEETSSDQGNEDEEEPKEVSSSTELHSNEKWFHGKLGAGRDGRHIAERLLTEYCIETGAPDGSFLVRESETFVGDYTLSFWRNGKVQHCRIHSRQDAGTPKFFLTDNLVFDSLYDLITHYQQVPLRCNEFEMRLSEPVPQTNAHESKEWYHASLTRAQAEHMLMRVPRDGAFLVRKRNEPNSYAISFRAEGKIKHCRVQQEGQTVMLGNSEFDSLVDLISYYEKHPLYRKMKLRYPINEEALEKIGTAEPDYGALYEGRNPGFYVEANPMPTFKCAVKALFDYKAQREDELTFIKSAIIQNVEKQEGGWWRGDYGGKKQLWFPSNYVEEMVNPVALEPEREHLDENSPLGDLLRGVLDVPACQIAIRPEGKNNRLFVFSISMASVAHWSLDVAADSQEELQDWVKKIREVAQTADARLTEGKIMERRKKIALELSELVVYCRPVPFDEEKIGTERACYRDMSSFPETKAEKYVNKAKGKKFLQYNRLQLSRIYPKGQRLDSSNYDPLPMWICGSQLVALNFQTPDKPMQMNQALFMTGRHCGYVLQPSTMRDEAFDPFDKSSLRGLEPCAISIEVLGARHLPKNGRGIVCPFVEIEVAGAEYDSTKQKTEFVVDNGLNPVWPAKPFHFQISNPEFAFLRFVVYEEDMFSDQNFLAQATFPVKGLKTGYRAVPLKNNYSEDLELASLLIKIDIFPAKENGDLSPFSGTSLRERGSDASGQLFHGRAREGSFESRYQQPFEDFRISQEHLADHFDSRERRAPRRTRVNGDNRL
# PLCb3 inh: PLC-beta3 (human) inhibition, primary screen; Purified PLC-beta3, fluorogenic substrate, fluorescence; AID 720704; 370,000 compounds, 0.18% hits; Q01970; inhibition, % at 12.2 µM; in the data active = inhibition above about 11%;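 note: 0% = median of compound wells on plate and 100% = full blocker control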
# ADAM10 inh: ADAM10 inhibition, QFRET primary screen; O14672; recombinant ADAM10, EDANS/DABCYL FRET peptide cleavage, 3 h; inhibition, % at 7 µM; 370,000 compounds, 0.62% hits; AID 720582;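 active = inhibition above a per-campaign cutoff equal to the mean of compounds falling between control-based bounds plus 3 SD, cut at about 20% in these data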;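 note: 0% = DMSO wells while the 100% control is not disclosed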
# KLK7 zymogen act: activators of human kallikrein-7 zymogen; purified proKLK7, EDANS-DABCYL substrate fluorescence; 100% is mature enzyme control, 0% vehicle; activation, % at 7 µM; 370,000 compounds, 0.9% hits;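 active = activation above the mean of all tested compounds plus 3 SD, computed per campaign excluding outliers beyond control limits, cut at about 13% in these data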
# ADAM10 counter: ADAM10 inhibition, counter-screen for ADAM17 exosite hits. recombinant ADAM10, EDANS/DABCYL FRET peptide cleavage, 3 h. inhibition, % at 6.95 µM. 2,900 compounds, 47% hits. shares compounds with ADAM17 inh;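 active = mean inhibition over the triplicate runs exceeds the activity threshold set in the earlier primary screen, cut at about 20% in these data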;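 note: 0% = DMSO wells and 100% = marimastat wells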
# ADAM17 confirm: human ADAM17 inhibition, confirmation; inhibition, % at 6.95 µM; recombinant ADAM17, EDANS/DABCYL QFRET peptide cleavage; shares compounds with ADAM17 inh; 2,900 compounds, 65% hits;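 active = mean inhibition across replicates above the hit cutoff set in the primary screen, cut at about 8.5% in these data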;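 note: 0% = DMSO wells and 100% = marimastat wells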
# * marks the source's active call; other numbers are inactive results; . = no result given. Compounds with a hit are over-represented: about 2.9% of the library has one in this group of screens.
SMILES,ADAM17 inh,PLC-gamma1 inh,PLCb3 inh,ADAM10 inh,KLK7 zymogen act,ADAM10 counter,ADAM17 confirm
O=C(c1ccco1)N1CCN(c2nc(C3CC3)nc3c2nnn3Cc2ccccc2Cl)CC1,11*,6,5,13,1,19,8
COc1cccc(NC(=S)N/N=C2/CCCCc3ccccc32)c1,9.2*,2,-3,8,-1,8,5
CN(C)c1ccc(S(=O)(=O)NCC(=O)OCC(=O)Nc2cc(Cl)cc(Cl)c2)cc1[N+](=O)[O-],9.9*,6,1,20,0,42*,23*
CC(C)N1CCN(Cc2nc3c(s2)CCCC3)CC1CCO (stereo unspecified),-1,0,-2,-2,1,.,.
CC(NCc1ccc([N+](=O)[O-])cc1)C1COc2ccccc2O1 (stereo unspecified),-2,1,-1,0,0,.,.
COc1ccc(-c2cc(C(=O)OCC(=O)c3ccc(C)c([N+](=O)[O-])c3)c3ccccc3n2)cc1,-20,-46,-58,-68,2,.,.
FC(F)Oc1ccc(NC(=S)NCc2ccccc2)cc1Cl,6,-2,-3,10,0,.,.
CCc1cc2c(-c3ccccc3)cc(=O)oc2cc1OC(C)C(C)=O (stereo unspecified),-5,-51,-75,-22,-1,.,.
COc1cc(C(O)c2nc(-c3ccc(F)cc3OC)cs2)ccc1F (stereo unspecified),12*,-2,-4,3,0,26*,14*
Clc1cccc(OCCn2ccnc2)c1,2,-1,-3,4,0,.,.
CCN(CC)S(=O)(=O)c1cccc(NC(=O)CCSc2ccc(Cl)cc2)c1,9.2*,-2,-4,10,0,37*,17*
CCOc1ccccc1Oc1coc2cc(OCC(=O)O)ccc2c1=O,1,3,0,4,0,.,.
COC(=O)C1C(O)=C(C=NCc2ccccc2)C(=O)CC1(C)C (stereo unspecified),-2,1,0,6,0,.,.
CCOc1cc(CNC(C)(C)CO)cc(Br)c1OCc1ccc(Cl)cc1Cl,1,6,6,6,0,.,.
CC(=O)OC1[C@H](Oc2c(O)c(C)c3c4c2[C@@H](C)CC[C@@H]4[C@@H](C)C[C@@H]3C=C(C)C)OC[C@@H](O)[C@@H]1O (stereo partly specified),4,-2,4,6,0,.,.
COCCCNC(=O)c1c(-c2ccccc2)noc1C,-3,0,-1,0,0,.,.
CCCc1cc(-c2[nH]ncc2-c2ccc3c(c2)OCCCO3)c(O)cc1O,11*,2,-1,4,0,27*,14*
CCCCn1nnnc1C(c1cc2ccccc2o1)N1CCN(c2cc(C)nc3ccccc23)CC1 (stereo unspecified),8.8*,0,-5,10,-2,-13,1
CN(Cc1nc2ccccc2c(=O)[nH]1)C(=O)C1CC(=O)N(c2cccc3ccccc23)C1 (stereo unspecified),4,5,2,-1,-1,.,.
Cc1cccc(Nc2nc(N)c([N+](=O)[O-])c(NCc3ccccc3)n2)c1,9.2*,3,-3,13,-1,10,5
CC1(c2nnc(Cc3ccccc3)o2)CC(c2ccc(C#N)cc2)=NO1 (stereo unspecified),9.0*,0,3,-4,0,-4,0
O=C(COC(=O)[C@H](Cc1c[nH]c2ccccc12)NC(=O)c1ccc(Cl)cc1)Nc1ccc2c(c1)OCO2,13*,1,-5,15,0,36*,20*
CCOC(=O)c1c(-c2ccccc2)oc2ccc(OC(C)=O)cc12,-26,-37,-35,-75,-5,.,.
COc1ccc(C(C)C)cc1S(=O)(=O)Nc1ccccn1,10*,4,7,10,0,-15,-6
O=C(O)c1cccc(CN2C(=O)SC(Nc3ccccc3)C2=O)c1 (stereo unspecified),-6,0,4,1,0,.,.
SMILES,ADAM17 inh,PLC-gamma1 inh,PLCb3 inh,ADAM10 inh,KLK7 zymogen act,ADAM10 counter,ADAM17 confirm
CCc1c(-c2ccc(Cl)cc2)ncn1Cc1cccc(-c2ccccc2)c1,12*,3,0,18,1,1,6
CC(C)N(c1ccccc1)c1ccc(NC(=O)COC(=O)CCN2C(=O)c3cccc([N+](=O)[O-])c3C2=O)cc1,8.7*,4,2,11,1,25*,15*
CCCn1c(SCC(=O)N2CCCCC2)nnc1C(C)C,-2,1,1,-4,0,.,.
Cc1ccc(NC(=O)COC(=O)C2C3CC4OC(=O)C2C4C3)cc1 (stereo unspecified),0,1,-3,-2,0,.,.
O=C(NCC1CCCCC1)c1ccc(Cl)nc1,1,4,4,7,0,.,.
CCN(CC)C(=O)C1CCN(c2ncnc3c2cnn3-c2ccc(C)cc2C)CC1,1,2,-2,-2,1,.,.
COc1cccc(CNc2ccc([N+](=O)[O-])cc2C)c1,12*,6,-1,17,1,15,12*
COc1ccc([N+](=O)[O-])cc1NC(=O)C(C)OC(=O)c1ccccc1C(=O)c1ccc(Cl)cc1 (stereo unspecified),8.8*,0,3,13,0,46*,18*
COc1ccc(NC(=O)C2Cc3c(-c4ccccc4Oc4ccccc4)ccnc3O2)cc1OC (stereo unspecified),3,0,-1,17,-1,.,.
C=CCn1c(-c2csc3c2CCC(C)C3)n[nH]c1=S (stereo unspecified),11*,1,1,6,1,18,13*
Nc1ncnc2c1ncn2[C@H]1C[C@H](O)[C@@H](COP(=O)(O)O)O1,-3,3,2,2,0,.,.
c1ccc(C(c2ccccc2)c2noc(CN3CCN(C4CCCC4)CC3)n2)cc1,-4,0,0,1,0,.,.
CS(=O)(=O)NN1C(=O)c2ccccc2NC1c1cc2ccccc2nc1Cl (stereo unspecified),-8,-16,-21,-14,0,.,.
CCc1cc(=O)oc2c(C)c(OCC(=O)N3CCC[C@@H]3C(=O)O)ccc12,-85,-17,-22,-340,-1,.,.
C[C@H](NC(=O)c1nc[nH]c1C(=O)NC(c1ccccc1)c1ccccc1)C(=O)OCc1ccccc1,9.3*,-7,-4,14,0,3,12*
COc1ccccc1OCCC(=O)Nc1cccc(S(=O)(=O)N2CCCCC2)c1,-3,0,0,-7,-1,.,.
Cc1csc(NC(=O)CSc2ccc([N+](=O)[O-])cn2)n1,8.7*,9,4,11,0,0,1
